KDM5B inh: Primary screen for KDM5B Histone Demethylases FDH-coupled qHTS; Lysine-specific demethylase 5B (Homo sapiens), Q9UGL1; 2.6% of 220,000 active; Potency, µM (series often up to 57.7 µM), most hits filed as inhibitors; KDM5B demethylase, FDH-coupled NADH fluorescence (FDH is formaldehyde dehydrogenase); active = well fitted inhibition curve with a large enough effect; note: nearly all actives have a fitted effect of over 70% in size
Target sequence (Q9UGL1 whole entry, looked up): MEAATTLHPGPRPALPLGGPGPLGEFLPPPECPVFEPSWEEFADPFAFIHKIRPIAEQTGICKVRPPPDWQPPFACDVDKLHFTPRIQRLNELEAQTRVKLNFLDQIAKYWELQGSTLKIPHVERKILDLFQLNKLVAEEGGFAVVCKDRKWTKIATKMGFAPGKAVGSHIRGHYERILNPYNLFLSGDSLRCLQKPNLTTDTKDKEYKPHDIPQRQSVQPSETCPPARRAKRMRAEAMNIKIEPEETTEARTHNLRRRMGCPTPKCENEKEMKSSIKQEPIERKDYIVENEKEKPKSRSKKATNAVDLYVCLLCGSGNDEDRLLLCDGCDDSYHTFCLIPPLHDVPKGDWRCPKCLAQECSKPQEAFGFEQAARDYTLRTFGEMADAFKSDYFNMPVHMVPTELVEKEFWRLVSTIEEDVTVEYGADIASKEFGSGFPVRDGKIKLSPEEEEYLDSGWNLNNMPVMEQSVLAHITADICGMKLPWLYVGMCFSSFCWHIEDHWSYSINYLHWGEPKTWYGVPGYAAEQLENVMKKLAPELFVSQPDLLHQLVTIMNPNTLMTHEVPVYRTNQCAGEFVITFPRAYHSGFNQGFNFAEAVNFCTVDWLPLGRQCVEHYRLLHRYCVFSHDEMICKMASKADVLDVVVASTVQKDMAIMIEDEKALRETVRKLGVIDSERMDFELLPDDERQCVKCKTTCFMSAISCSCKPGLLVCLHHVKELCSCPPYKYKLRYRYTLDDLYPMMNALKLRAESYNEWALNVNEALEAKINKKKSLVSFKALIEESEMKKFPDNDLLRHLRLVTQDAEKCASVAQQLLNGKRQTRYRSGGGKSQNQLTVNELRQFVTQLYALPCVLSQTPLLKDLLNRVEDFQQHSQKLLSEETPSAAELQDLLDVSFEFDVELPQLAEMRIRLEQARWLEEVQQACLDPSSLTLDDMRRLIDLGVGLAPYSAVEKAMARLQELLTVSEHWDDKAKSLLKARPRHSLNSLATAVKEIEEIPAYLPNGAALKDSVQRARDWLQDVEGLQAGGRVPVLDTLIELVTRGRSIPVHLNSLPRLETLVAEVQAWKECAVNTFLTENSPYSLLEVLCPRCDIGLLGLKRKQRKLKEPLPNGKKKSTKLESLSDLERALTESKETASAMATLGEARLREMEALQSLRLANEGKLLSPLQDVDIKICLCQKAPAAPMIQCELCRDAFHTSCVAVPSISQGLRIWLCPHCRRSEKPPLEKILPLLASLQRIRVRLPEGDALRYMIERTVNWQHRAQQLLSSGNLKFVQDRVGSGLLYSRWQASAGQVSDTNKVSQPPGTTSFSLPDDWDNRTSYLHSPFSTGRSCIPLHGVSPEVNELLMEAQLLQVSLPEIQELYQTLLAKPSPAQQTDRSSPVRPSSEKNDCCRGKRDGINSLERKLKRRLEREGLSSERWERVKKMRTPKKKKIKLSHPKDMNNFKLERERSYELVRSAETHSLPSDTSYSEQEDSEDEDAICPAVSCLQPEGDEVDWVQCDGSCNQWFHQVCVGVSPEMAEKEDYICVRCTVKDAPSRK
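Coupled FDH/NAD⁺ fluorescence readout. KDM5BΔAP 200 nM final; compound titration, 10 min RT preincubation; substrate mix 12.5 µM H3K4me3, 25 µM 2-OG, 50 µM Fe(II), 100 µM ascorbate, 0.25 mM NAD⁺, 0.25 U/mL FDH; ΔRFU over 30 min.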
Large screens that a line does not name were inactive. This excerpt belongs to a sample that is enriched for hits.

Cc1ccccc1NC(=O)CCS(=O)(=O)c1ccc2c(c1)NC(=O)CS2	none
CC(=O)Nc1cc(C(=O)NCc2ccccc2C)c2ccc(C)nc2c1	KDM5B inh 25.1µM
O=C(Nc1cccc(Cl)c1)c1cc2n(n1)CC(c1ccc3c(c1)OCO3)OC2 (centres undefined)	KDM5B inh 25µM
COc1ccc(C(=O)N[C@@H]2CCC[C@@H]2C(=O)N2CCOCC2)cn1	none
Cc1ccc(-c2cc3c(ccn3C)c(C(=O)NCc3cccnc3)n2)cn1	none
Cc1cccc(NC(=O)c2nc3ccccc3nc2N2CCOCC2)c1	none
CCOc1ccc(/C=N/OC(=O)c2ccccc2I)cc1	none
Cn1nc(C(=O)N2CC[C@@](C)(O)[C@@H](O)C2)cc1-c1cccs1	none
CCn1nc(C(=O)Nc2nc(-c3cccs3)cs2)c2ccccc2c1=O	none
CN(C)C(=O)N1CCC2(CC1)CN(Cc1ccc(O)cc1)Cc1ccccc1O2	none
O=C(CN1CCOCC1)N1N=C(c2cc3ccccc3o2)CC1c1ccco1 (centres undefined)	none
Cc1noc(C)c1S(=O)(=O)N1CCCN(Cc2ccncc2)C(c2ccccc2)CC(=O)NCC1 (centres undefined)	none
COc1ccc(CCc2nc3nccc(-c4ccncc4)n3n2)cc1OC	none
CNC(=O)c1cnn2c1CN(C(C)=O)CC2	none
C=CCn1c(N(C)Cc2ccccc2)nc2c1c(=O)[nH]c(=O)n2C	none
O=C(NC1CCCC1)c1ccc(Oc2ccccc2)cc1	none
Cc1ccc(-c2noc(CNC(=O)c3ccccc3)n2)cc1	none
O=C(Nc1ccc(N2CCN(Cc3ccccc3)CC2)cc1)c1cnc2ccccc2n1	none
COc1ccc(C)cc1C(=O)N1CCc2onc(-c3ccccc3F)c2C1	none
Cc1noc2c(-c3ccc(N4CCOCC4)cc3)cc(-c3cccs3)nc12	none
CCc1nc(C#N)c(N2CCN(c3cccc(Cl)c3)CC2)o1	none
O=C(N[C@@H]1CCOC[C@H]1Oc1ccccn1)c1cccc2c1OCCO2	none
CC(NC(=O)CSc1ccc2ccccc2c1)c1ccc2c(c1)OCCO2 (centres undefined)	none
COc1ccc(OC2CCN(C3CCCC3)CC2)c(C(=O)NCCCN2CCCC2=O)c1	KDM5B inh 32µM
CN(Cc1ccccc1)Cc1cc(C[C@H]2CNCC[C@H]2CC(=O)N2CCN(c3ccccn3)CC2)no1	KDM5B inh 18µM
C/C=C/C=C/C(=O)NC(C)c1ccc(F)c(F)c1 (centres undefined)	none
CN1CCOc2ccc(S(=O)(=O)NCc3ccc4c(c3)OCO4)cc21	none
Cc1ccc(C)c(OCCOC(=O)c2ccc(CS(C)(=O)=O)cc2)c1	none
CCCCCCCOc1ccc(S(=O)(=O)c2ccc(OCCCCCCC)cc2)cc1	none
CCn1cc(CNC(=O)c2cc(-c3ccccc3)nc3ccccc23)cn1	none
CCOC(=O)C1(Cc2ccccc2F)CCCN(C(=O)c2ccc(-n3ccnc3)cc2)C1 (centres undefined)	none
COc1cc(-c2cn(C)c(=O)n3cc(COc4ccnn4C)nc23)ccn1	KDM5B inh 35µM
CC1=C[C@@H](CNCc2ccc(Cl)cc2)[C@H](C(C)C)C[C@H]1Cc1nnc(-c2cncn2C)o1	none
O=C(NCc1ccc(Cl)nc1)c1cc2cccnn2n1	KDM5B inh 35µM
CCn1cc(C(=O)NCCOc2ccccc2OC)c2ccccc21	none
CCCOC(=O)c1ccc(NC(=O)NC(c2ccccc2F)c2nccn2C)cc1 (centres undefined)	none
CCc1cc(C#N)c(N)s1	none
CC(C)N1CCN(C(=O)c2cc3c(=O)[nH]c(-c4ccccc4)cn3n2)CC1	KDM5B inh 25.1µM
CNC(=O)NC(=O)CN(CCC1CCCCC1)CC(N)=O	none
O=C(NCC1CC1)c1nc2c(o1)CCN(Cc1ccc(F)cc1F)CC2	none
O=C1c2cnc(-c3cccc(O)c3)nc2OCCN1Cc1ccc(F)cc1F	none
CN(C)C(=O)c1ccc2c(c1)N(C)C(CC(=O)NC(C)(CO)CO)CO2 (centres undefined)	none
Cc1ccc2c(COC(=O)CNC(=O)c3ccccc3)cc(=O)oc2c1C	none
CCc1ccc2ncc(S(=O)(=O)c3ccc(C)c(C)c3)c(N3CCOCC3)c2c1	none
COc1cccc(CN(C)CC(=O)Nc2cc(C)nn2-c2cc(C)ccc2C)c1	none
COCCn1ccc2c(C3=CCOCC3)nc(-c3cccc4[nH]ccc34)cc21	KDM5B inh 35.5µM
CCOc1ccc(OCC)c(NC(=O)c2cc3n(n2)CC(c2ccc(Cl)cc2)OC3)c1 (centres undefined)	KDM5B inh 14.1µM
O=C(N[C@@H]1CCOC[C@H]1Oc1cccc(F)c1)c1cnc2ccccn2c1=O	KDM5B inh 35µM
O=C(NCCCN1CCCC1=O)C1CCC1	none
Cc1ccc(C)c(S(=O)(=O)N2CCN(C(=O)c3cc4ccc(F)cc4nc3C)CC2)c1	none
CCCCNc1nc(-c2cc(C)n(NC(=O)c3n[nH]c(=O)c4ccccc34)c2C)cs1	none
CCN(CC)C(=O)CN(C)C(=O)CCc1ccccc1	none
CCCc1cc(C(=O)N2CCCC(Cc3ccccc3F)(C(=O)OCC)C2)n(C)n1 (centres undefined)	none
Cc1ccccc1-n1cnnc1SCCC(=O)Nc1cccc(S(=O)(=O)N2CCCC2)c1	none
Cc1sc2ncn(CC(=O)NC3CCCc4ccccc43)c(=O)c2c1-c1ccccc1 (centres undefined)	none
COC(=O)C1=C(N)Oc2n[nH]c(-c3ccccc3)c2C12C(=O)N(Cc1ccc(F)cc1)c1ccccc12 (centres undefined)	none
COCCNC(=O)[C@H]1C[C@H](Oc2ccccc2)CN1Cc1ccc2[nH]ccc2c1	none
CN(C)c1ccc(CN(CC2CCCO2)C(=O)c2ccc(Br)cc2)cc1 (centres undefined)	none
O=C(NCC(F)(F)F)c1cccnc1Nc1cccc(C(F)(F)F)c1	none
CC(CNC(=O)CSc1ccc2ccccc2n1)c1ccccc1 (centres undefined)	none
CCC(=O)N1CCN(c2ccc(Cl)cc2NC(=O)c2ccc(C#N)cc2F)CC1	none
COc1ccc(CCC(=O)N2CCC[C@H]2c2nc(-c3ccc(C)cc3)no2)cc1	none
C[S+](=O)([O-])Nc1cccc(N2C[C@@H]3C(C(=O)NC4CCOCC4)=NO[C@@H]3C2)c1	none
Cc1ccc(S(=O)(=O)NCC(CCC(=O)O)C(F)(F)F)cc1 (centres undefined)	none
O=C(c1ccc(-c2ncc3cnc(C4=CCOCC4)cn23)cc1)N1CC[S+](=O)([O-])CC1	KDM5B inh 35µM
CCc1ccc(C(=O)Oc2ccc3ccccc3c2)cc1	none
COc1ccc(CC(=O)NCc2nnc(SCC(=O)c3ccc(Cl)cc3Cl)n2C)cc1	none
Cn1nc(-c2nncn2CC2CC2)c2c1CCN(C(=O)c1[nH]nc3c1COc1ccccc1-3)C2	none
O=C1NC2(CCCN(Cc3ccc(OC(F)(F)F)cc3)C2)COc2ccccc21 (centres undefined)	KDM5B inh 35µM
O=C(NC1CC1)c1cc2c(=O)[nH]c(-c3ccccc3)cn2n1	KDM5B inh 28.2µM
COc1ccc(Nc2cc(C)nc3nc(-c4ccccc4C)nn23)c(OC)c1	none
O=C(Nc1ccc2nc[nH]c(=O)c2c1)c1ccc(F)cc1F	none
O=c1[nH]nc(SCc2nc(-c3cccc(C(F)(F)F)c3)no2)n2nc(-c3ccco3)cc12	none
O=C(CCc1cc2n(n1)CCCNC2)Nc1ccccc1CCc1ccccn1	none
CC(Sc1n[nH]c(=O)n1C1CC1)C(=O)c1ccc(Br)cc1 (centres undefined)	none
COCc1cc(=O)[nH]c(-c2ccccc2OC(F)(F)F)n1	none
N#Cc1cccc(-c2cn3c(n2)N(C(=O)c2ccccn2)CCC3)c1	KDM5B inh 17.8µM
CC(CSc1nc2ccccc2o1)Cn1c(N2CCOCC2)nc2c1c(=O)[nH]c(=O)n2C (centres undefined)	none
CNc1ncccc1C(=O)N[C@H](c1cccs1)C1CC(O)C1 (some centres undefined)	KDM5B inh 28µM
Cn1cnc2c1c(=O)n(Cc1ccc(Br)cc1)c(=O)n2C	none
